APP 5UTR inh: inhibitors of APP translation via 5'UTR reporter, primary screen, APP 5'UTR luciferase, SH-SY5Y cells. SH-SY5Y APP 5'UTR-luciferase reporter, luminescence. inhibition, % at 2 µM. 190,000 tested, 0.82% active. AID 1285, 2008;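 active means inhibition above a set limit, derived from the sample mean plus 3 SD, cut at about 45% in these data; inconclusive means one replicate passes the limit while the other fails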
IEC-6 cytotox: cytotoxicity in IEC-6 intestinal epithelial cells, primary screen, cytotoxicity control for KLF5 inhibitor project, cell-based, luminescence. inhibition, % at 5 µM. IEC-6 cytotoxicity, luminescence viability. 290,000 tested, 0.78% active. AID 1825, 2009;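 further: 0% = plate median of test compound wells and 100% = cytotoxic reference compound wells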
Ba/F3 V617F tox: reduced viability of JAK2V617F-dependent Ba/F3 cells, primary screen, JAK2V617F inhibitor project, cell-based, Ba/F3 EpoR-JAK2V617F, luminescence; 220,000 tested, 1.1% active; inhibition, % at 5.6 µM; ATP luminescence; AID 1446, 2008;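 active means inhibition above the campaign mean plus 3 SD over all tested compounds, cut at about 24% in these data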;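 further: cytokine-independent growth of Ba/F3 cells driven by EpoR plus mutant JAK2; 0% = DMSO-treated cells and 100% = JAK inhibitor I control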
aSyn UTR inh: MLPCN primary screen, SNCA 5' untranslated region | alpha-synuclein 5'UTR reporter, inhibitor activity | inhibition, % (tested at 7.5 µM) | 300,000 tested, 0.82% active; in the data active means inhibition above about 60%; inconclusive means no clear call, values can overlap the other calls;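 further: H4 neuroglioblastoma cells stably carrying SNCA 5'UTR luciferase fusion; 0% = DMSO wells and 100% = positive control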
BaF3 parental: parental Ba/F3 cell viability inhibition, counter-screen for JAK2V617F inhibitor project, murine pro-B, CellTiter-Glo luminescence; CellTiter-Glo ATP luminescence; inhibition, % at 5.6 µM; 220,000 tested, 1.1% active;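 active means inhibition above a per-campaign cutoff, the mean inhibition of all tested compounds plus 3 SD, cut at about 27% in these data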;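 further: 0% = DMSO wells and 100% = JAK Inhibitor I control wells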
KLF5 inhibitor: KLF5 expression inhibitors, primary screen, DLD-1 cells, luminescence. DLD-1 KLF5 promoter-luciferase reporter. inhibition, % at 5 µM. 290,000 tested, 0.23% active;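 active means inhibition above a per-plate limit of that plate's mean compound inhibition plus 3 SD, cut at about 60% in these data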;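 further: 0% = DMSO wells and 100% = LY294002 at 200 µM; higher means less KLF5 promoter-driven luciferase light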
IEC-6 tox confirm: cytotoxic compounds in IEC-6 epithelial cells, confirmation, cytotoxicity control, cell-based, luminescence | shares compounds with IEC-6 cytotox | 1,900 tested, 63% active | inhibition, % at 5 µM | IEC-6 rat intestinal epithelial viability;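 further: 0% = vehicle and 100% = reference cytotoxic drug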
* = called active by the depositor. Most compounds without a hit are left out; they make up all but 2.2% or so of the library. Unless noted, no stated cut-off is given here; in the data, active means inhibition above about 22%; inactive means the rest.

How did C/C(=N\Nc1cc(C)nc(-c2ccccc2O)n1)c1ccccc1 do in these assays?
APP 5UTR inh: 17.6; IEC-6 cytotox: 3.3; Ba/F3 V617F tox: -3.5; aSyn UTR inh: -64.8; BaF3 parental: 1.9; KLF5 inhibitor: -54.3

How did CCOc1ccc(-n2nc3cc(C)c(N)cc3n2)cc1 do in these assays?
IEC-6 cytotox: -3.8; aSyn UTR inh: 25.9; KLF5 inhibitor: -2.7

What do the screens show for `Cc1ccc(S(=O)(=O)NC(CC(=O)NCC2CCCO2)c2ccccc2)cc1` (configuration not stated)?
APP 5UTR inh: -24.0; IEC-6 cytotox: -0.6; Ba/F3 V617F tox: -0.5; aSyn UTR inh: -5.5; BaF3 parental: 1.9; KLF5 inhibitor: -12.1

What do the screens show for `CNC(=O)C(=O)NCCN1CCN(S(=O)(=O)c2ccc3ccccc3c2)CC1`?
IEC-6 cytotox: 4.9; aSyn UTR inh: -14.0; KLF5 inhibitor: -31.0

Results for COc1cc(NC(=O)C2CCCCC2)c(OC)cc1NC(=O)c1ccccc1 ?
IEC-6 cytotox: -6.0; aSyn UTR inh: 4.8; KLF5 inhibitor: 15.2

Results for CCn1c2ccccc2c2cc(NC(=O)CNCc3ccccc3OC)ccc21 ?
IEC-6 cytotox: 71.1*; aSyn UTR inh: -15.6; KLF5 inhibitor: 50.7; IEC-6 tox confirm: 40.0*

How did COC1=C(N)C(=O)c2nc(-c3nc(C(=O)O)c(C)c(-c4ccc(OC)c(OC)c4O)c3N)ccc2C1=O do in these assays?
APP 5UTR inh: 94.6*; IEC-6 cytotox: 45.0*; Ba/F3 V617F tox: 86.1*; BaF3 parental: 71.4*; KLF5 inhibitor: -10.2; IEC-6 tox confirm: 101.2*

Results for CCOc1ccc(S(=O)(=O)Nc2cc(SCC(=O)O)c(O)c3ccccc23)cc1 ?
IEC-6 cytotox: 49.4*; aSyn UTR inh: 48.5; KLF5 inhibitor: -14.2; IEC-6 tox confirm: 1.0

Results for NC(=O)COC(=O)CC(NC(N)=O)c1ccc(Cl)cc1 (configuration not stated) ?
APP 5UTR inh: -11.9; IEC-6 cytotox: 2.6; Ba/F3 V617F tox: -4.9; aSyn UTR inh: 1.6; BaF3 parental: -2.5; KLF5 inhibitor: -16.7

What do the screens show for `CC1=C(C(=O)Nc2ccc(CC(=O)NCc3ccc(OC(C)C)cc3)cc2)SCCO1`?
IEC-6 cytotox: 82.2*; aSyn UTR inh: 55.7; KLF5 inhibitor: 47.4; IEC-6 tox confirm: 60.3*

Results for Cc1ccccc1OCCOC(=O)c1c(-c2ccccc2)noc1C ?
IEC-6 cytotox: 53.5*; aSyn UTR inh: -16.3; KLF5 inhibitor: 38.4; IEC-6 tox confirm: 27.6*

Results for COc1ccc(-c2ccc(CCC(=O)O)n2-c2ccccc2OC)cc1 ?
IEC-6 cytotox: 40.7*; aSyn UTR inh: -45.3; KLF5 inhibitor: 36.2; IEC-6 tox confirm: -2.7

What do the screens show for `O=C(NNC(=O)c1ccc(O)cc1O)c1ccc(-c2ccccc2)cc1`?
IEC-6 cytotox: 24.0*; aSyn UTR inh: -5.1; KLF5 inhibitor: -4.5; IEC-6 tox confirm: 1.2

How did Cc1cc(N/N=C/c2ccc(O)cc2O)nc(-n2nc(C)cc2C)n1 do in these assays?
APP 5UTR inh: 53.4*; IEC-6 cytotox: 79.0*; Ba/F3 V617F tox: -3.1; aSyn UTR inh: 71.8*; BaF3 parental: 3.9; KLF5 inhibitor: 35.8; IEC-6 tox confirm: 46.7*

What do the screens show for `COc1ccc(NS(=O)(=O)c2cc(NC(=O)c3ccc(=O)[nH]c3)ccc2N2CCCC2)cc1`?
IEC-6 cytotox: 42.0*; aSyn UTR inh: -49.7; KLF5 inhibitor: 20.6; IEC-6 tox confirm: 24.7*

How did Cc1cc2c(cc1C)C(c1ccccc1OC(C)C)CC(=O)N2 (configuration not stated) do in these assays?
IEC-6 cytotox: 44.5*; aSyn UTR inh: -12.2; KLF5 inhibitor: 27.4; IEC-6 tox confirm: 30.6*

What do the screens show for `CC(C)NC(=O)c1cccc2c1-c1ccccc1C2=O`?
IEC-6 cytotox: 0.1; aSyn UTR inh: 4.0; KLF5 inhibitor: -6.6

What do the screens show for `O=C(Nc1ccccc1)Nc1ccc(Cl)nc1Cl`?
aSyn UTR inh: -93.5

Results for Fc1cccc(/C=N/Nc2cc(N3CCOCC3)ncn2)c1 ?
IEC-6 cytotox: -6.0; aSyn UTR inh: -108.0; KLF5 inhibitor: -135.7

Results for COc1ccccc1-c1cc(C(=O)Nc2cccnc2)no1 ?
APP 5UTR inh: 95.8*; IEC-6 cytotox: 58.2*; Ba/F3 V617F tox: 75.1*; aSyn UTR inh: inconclusive; BaF3 parental: 56.9*; KLF5 inhibitor: 37.9; IEC-6 tox confirm: 39.2*

Results for O=C(NCCCCc1ccccc1)c1ccccc1 ?
APP 5UTR inh: 21.3; IEC-6 cytotox: -0.6; Ba/F3 V617F tox: -0.9; aSyn UTR inh: 11.0; BaF3 parental: 1.9; KLF5 inhibitor: -19.7

What do the screens show for `COc1ccccc1NS(=O)(=O)c1ccc(-c2cc(C)no2)s1`?
IEC-6 cytotox: 39.7*; aSyn UTR inh: -101.8; KLF5 inhibitor: 27.1; IEC-6 tox confirm: 16.6

Results for CCOc1ccc(Cl)cc1S(=O)(=O)n1cnc2ccccc21 ?
APP 5UTR inh: 10.8; IEC-6 cytotox: 7.8; Ba/F3 V617F tox: -0.2; aSyn UTR inh: -3.1; BaF3 parental: 5.9; KLF5 inhibitor: -19.7

How did N#Cc1ccc(NC(=O)Cn2cnc(S(=O)(=O)N3CCOCC3)c2)cc1 do in these assays?
IEC-6 cytotox: -5.6; aSyn UTR inh: -1.8; KLF5 inhibitor: -26.3

How did Cc1ccccc1OCC(=O)Nc1c2c(nn1C(C)(C)C)CS(=O)(=O)C2 do in these assays?
IEC-6 cytotox: 1.5; aSyn UTR inh: 1.8; KLF5 inhibitor: -5.7

What do the screens show for `CNC[C@@H](Cc1ccccc1)NC[C@@H](CC1CCCCC1)NCCCc1ccccc1`?
IEC-6 cytotox: 101.5*; aSyn UTR inh: 124.9*; KLF5 inhibitor: -18.1; IEC-6 tox confirm: 71.2*

What do the screens show for `C/C(=N\NC(=O)c1cc(C)nc2ccccc12)c1cccs1`?
IEC-6 cytotox: 28.9*; Ba/F3 V617F tox: -0.1; aSyn UTR inh: 5.3; BaF3 parental: 1.9; KLF5 inhibitor: 17.9; IEC-6 tox confirm: -2.2

Results for COc1ccccc1-c1nnc(NC(=O)c2ccc(S(=O)(=O)N3CCCC3)cc2)o1 ?
IEC-6 cytotox: 22.4*; aSyn UTR inh: 11.9; KLF5 inhibitor: 19.7; IEC-6 tox confirm: 5.1

Results for CN(Cc1ccccc1)C1=CC(=[N+]2CCCC2)CC(C)(C)C1 ?
IEC-6 cytotox: 31.2*; Ba/F3 V617F tox: 94.0*; aSyn UTR inh: -18.2; BaF3 parental: 73.1*; KLF5 inhibitor: -3.7; IEC-6 tox confirm: 28.1*
